Screens as filed in PubChem.
An excerpt weighted towards active compounds, which were near 2.2% of everything screened.
LGR2 inh = inhibitors of bursicon-induced LGR2 CRE-luciferase signal, primary screen, cell-based, HEK293, CRE-luciferase reporter, bursicon stimulation | AID 720647, 2013 | bursicon-stimulated, 4 h | Drosophila bursicon receptor LGR2 (rickets) | inhibition, % at 9.99 µM | 0.35% of 380,000 active;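 active = drop in luminescence signal, shown as inhibition above about 50% in the replicate tests, limit read from the data, passing the limit was not always enough; inconclusive = probably only some replicates passing the limit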;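 note: agonist challenge used bursicon conditioned medium at about half maximal strength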
PAX8 inh HTS = inhibitors of PAX8-driven TPO luciferase reporter, primary screen, RMG-I cells, single concentration. SteadyGlo, 24 h. inhibition, % at 12.6 µM. 1.2% of 360,000 active;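 active = mean replicate inhibition at least 60% with every replicate also reaching 60%; inconclusive = only one of the two criteria is met; inactive = mean below 60% and not all replicates reaching 60%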;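 note: luciferase light reporting Pax8 driven TPO promoter activity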
MITF TRPM1 inh = inhibitors of MITF-dependent TRPM1 promoter reporter, primary screen, cell-based, SK-MEL-5, single point, luciferase. 0.83% of 330,000 active. SK-MEL-5 TRPM1 promoter luciferase, 24 h. inhibition, % at 12.5 µM;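 active = mean inhibition across replicates of 60% or more, whatever share of single replicates reaches that level; inconclusive = some that reach 60%, reason not given; inactive = mean inhibition across replicates below 60%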
Shn3 inh set2 = reduction of Shn3 3'UTR firefly luciferase signal, primary screen, Schnurri-3 inhibitor project, cell-based, Clone20 osteoblasts, set 2; inhibition, % at 12.5 µM; Clone20 osteoblast Shn3 3'UTR firefly luciferase, 24 h; AID 588674, 2011; 0.52% of 360,000 active;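 active = mean inhibition of at least 75% with every replicate also reaching 75%; inconclusive = mean inhibition at least 75% but some replicate below; inactive = mean inhibition below 75%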
LMP1 NFkB inh = EBV LMP1-driven NF-kappaB luciferase reporter inhibitors, primary screen, cell-based, luminescence, single point. LMP1-induced NF-kappaB luciferase reporter cells. inhibition, % at 12.5 µM. 0.69% of 350,000 active. AID 504558, 2011; in the data active = inhibition above about 41%; inconclusive = no clear call, values can overlap the other calls
EWS-Fli inh = EWS/Fli-driven NR0B1 reporter inhibitors, primary screen, A673 cells, NR0B1 luciferase, luminescence, MLPCN library; viability-normalised; inhibition, % at 12.6 µM; 0.67% of 350,000 active;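 active = mean inhibition of at least 50% after viability correction, with every replicate also passing that limit; inconclusive = mean reaches 50% but only one of two replicates passes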;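 note: firefly luciferase signal divided by Alamar Blue viability fluorescence both relative to DMSO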
Numbers stand for hits; . = inactive; ? = inconclusive; / = not tested or not shown; ! = a repeat was not active.

SMILES	LGR2 inh	PAX8 inh HTS	MITF TRPM1 inh	Shn3 inh set2	LMP1 NFkB inh	EWS-Fli inh
C[C@@H]1CCCCO[C@@H](CN(C)C(=O)Nc2ccc3c(c2)OCO3)[C@H](C)CN([C@H](C)CO)C(=O)c2cc(NC(=O)c3ccncc3)ccc2O1	.	/	/	/	/	.
O=C1C=CCCN1C(=O)/C=C/c1cccc(Br)c1	/	.	/	/	/	64
C[C@@H]1CCCCO[C@H](CN(C)C(=O)c2ccccc2)[C@H](C)CN([C@H](C)CO)C(=O)c2cc(NS(C)(=O)=O)ccc2O1	.	.	/	/	/	.
CCc1nc(SCC(=O)NCc2ccco2)c2c(=O)n(C)c(=O)n(C)c2n1	.	.	.	.	.	.
COc1ccc2c3c(n(C)c2c1)[C@H](CO)N(Cc1ccccc1F)CC31CCN(CC2CC2)CC1	.	.	/	/	/	.
O=C(CC(F)(F)F)N1C[C@H]2[C@@H](c3ccccc31)[C@@H](CO)N2CC1CCCCC1	.	.	/	/	/	.
COc1ccccc1S(=O)(=O)N1CC[C@@H]2[C@H]1c1cc(-c3ccc(F)cc3)ccc1N[C@@H]2CO	.	.	/	/	/	.
Oc1ccc(COCc2ccccc2)c2cccnc12	/	/	.	.	.	/
O=c1cc(-c2ccc(O)cc2)oc2ccc3ccccc3c12	100	110	83	?	.	89
COc1ccccc1S(=O)(=O)N(C)C[C@@H]1Oc2cc(C#CCC(C)C)ccc2S(=O)(=O)N([C@H](C)CO)C[C@@H]1C	.	.	/	.	.	.
CC1CCN(C(=O)/C(=C\c2cccs2)NC(=O)c2ccccc2)CC1	.	.	.	.	53	.
CCN(CC)C(=O)C1CCN(S(=O)(=O)c2ccc3oc4ccccc4c3c2)CC1	.	/	.	86	.	.
C[C@H](CO)N1C[C@H](C)[C@@H](CN(C)C(=O)NC2CCCCC2)Oc2ncc(C#CCN(C)C)cc2C1=O	.	.	/	/	/	.
CN=C1c2cc3cc(OC)ccc3n2CCN1Cc1ccccc1	/	/	.	89.7	.	/
Cc1cc(C(=O)COC(=O)c2cccc(O)c2)c(C)n1C1CC1	73	.	.	.	.	.
C[C@@H]1CCCCO[C@@H](CN(C)S(=O)(=O)c2ccccc2)[C@H](C)CN([C@@H](C)CO)C(=O)c2cc(NC(=O)Nc3ccc(C(F)(F)F)cc3)ccc2O1	.	75	/	/	/	.
N#Cc1ccc(NC(=O)COC(=O)CNC(=O)C2CCCCC2)cc1	/	/	.	.	.	/
Cc1cccc(C)c1NC(=O)CN(C)C(=O)c1ccc(-c2cccc(C(F)(F)F)c2)o1	.	.	.	.	55	.
CC(C)NC(=O)N(C)C[C@H]1Oc2ccc(NC(=O)Nc3ccc(C(F)(F)F)cc3)cc2CC(=O)N([C@@H](C)CO)C[C@H]1C	.	.	/	/	/	63
C[C@@H]1CN([C@@H](C)CO)C(=O)c2ccccc2-c2ccccc2CO[C@H]1CN(C)Cc1ccccc1C(F)(F)F	.	79.0	/	/	/	.
O=C(/C=C/Nc1ccccc1)c1ccc(Cl)cc1Cl	.	.	.	.	.	.
COc1ccc(NC(=O)Nc2ccc3c(c2)CC(=O)N([C@H](C)CO)C[C@H](C)[C@H](CN(C)S(=O)(=O)c2ccc(C)cc2)O3)cc1	.	/	/	/	/	/
C[C@H](CO)N1C[C@H](C)[C@H](CN(C)Cc2ccc(C(F)(F)F)cc2)Oc2ccc(NC(=O)CCCCCC(=O)Nc3ccccc3N)cc2C1=O	.	?	/	/	/	.
N=c1n(CC(=O)c2ccc(Br)cc2)c2ccccc2n1Cc1ccccc1	.	.	90	.	.	.
COc1ccc(S(=O)(=O)Nc2ccc3c(c2)C(=O)N([C@H](C)CO)C[C@H](C)[C@@H](CN(C)C(=O)Nc2ccc(F)cc2)OCCCC[C@@H](C)O3)cc1	.	.	/	/	/	.
SMILES	LGR2 inh	PAX8 inh HTS	MITF TRPM1 inh	Shn3 inh set2	LMP1 NFkB inh	EWS-Fli inh
O=C1C=C(c2ccccc2)C(=O)N1Nc1ccccc1	/	/	.	.	.	/
O=C(Nc1ccc(N2CCCC2)c(Cl)c1)c1ccco1	/	/	.	.	.	/
CCOc1ccc(NC(=O)c2ccc(N3CC4CC(C3)c3cccc(=O)n3C4)c(NC(=O)c3cccnc3)c2)cc1 (configuration not stated)	.	.	.	.	61	.
Cc1cccc(-n2c(O)c(C=Nc3ccccc3O)c3ccccc3c2=O)n1	.	.	.	.	.	.
O=c1c2ccccc2ncn1CCCOc1ccccc1[N+](=O)[O-]	.	/	.	.	.	/
C[C@@H]1CN([C@H](C)CO)C(=O)Cc2cc(NS(=O)(=O)c3ccccc3)ccc2O[C@@H]1CN(C)C(=O)Nc1ccc2c(c1)OCO2	.	.	/	/	/	.
CCCNC(=O)[C@@H]1[C@@H](CO)[C@@H]2Cn3c(ccc(-c4ccccc4OC)c3=O)[C@@H]2N1CC	.	.	/	/	/	.
CCC(C)[C@H](NC(=O)NCc1ccc(S(N)(=O)=O)cc1)C(=O)OC (some centres not stated)	.	.	.	.	.	.
C[C@@H]1CN([C@H](C)CO)C(=O)c2cc(NC(=O)Nc3ccc(F)cc3)ccc2O[C@@H](C)CCCCO[C@H]1CN(C)C(=O)NC1CCCCC1	.	84	/	/	/	.
O=C(C[C@@H]1C[C@H]2c3cc(NC(=O)Nc4ccc(C(F)(F)F)cc4)ccc3O[C@H]2[C@@H](CO)O1)NC1CCCCC1	.	.	/	/	/	.
C[C@H]1CN([C@@H](C)CO)C(=O)c2cc(NS(=O)(=O)c3ccc(F)cc3)ccc2O[C@@H]1CN(C)C(=O)Nc1ccc2c(c1)OCO2	.	/	/	/	/	.
Cn1c(=NC(=O)C2CC2)sc2cccc(F)c21	.	.	.	.	60	.
NC(=O)C1CCN(C(=O)/C=C/c2cccc(Br)c2)CC1	.	.	.	.	.	.
Cc1ccc(S(=O)(=O)N(C)C[C@H]2Oc3ccc(NC(=O)Cc4ccccc4)cc3C(=O)N([C@H](C)CO)C[C@@H]2C)cc1	.	84	/	/	/	.
C[C@@H]1CCCCO[C@H](CN(C)Cc2ccc(C(F)(F)F)cc2)[C@H](C)CN([C@H](C)CO)C(=O)c2cc(NC(=O)Cc3ccccc3)ccc2O1	.	83	/	/	/	.
Cc1ccc2c(c1)c(/C=C/c1cc[n+](C)cc1)c(C)n2C	.	?	?	.	.	57
C[C@@H]1CN([C@@H](C)CO)C(=O)Cc2cc(NS(=O)(=O)c3ccc(Cl)cc3)ccc2O[C@H]1CN(C)Cc1ccc(Cl)c(Cl)c1	.	86	/	/	/	.
Cc1ccc(NC(=O)Cc2cc(C(=O)O)c3ccccc3n2)c(C)c1	.	70	.	.	.	.
C/C(=N\Nc1nc2ccccc2[nH]1)c1cc2ccccc2o1	.	/	.	.	.	/
CN(C)CC/C=C1\c2ccccc2Sc2ccc(Cl)cc21	.	.	.	.	.	.
Cc1cc(C)c2nc(N3CCCC(C(=O)NCCCN4CCOCC4)C3)sc2c1 (configuration not stated)	/	.	.	.	.	/
